# Measured values: ChEMBL document CHEMBL3988442, “University of Dundee, Small-Polar-MMV Screening Library” (2021)
# Hit rate of the full screen: of about 48,000 compounds, about 13,000 (27%) showed an effect of 50% or more. The list shows a part of the results.
# Tested on: Wolbachia pipientis
# Assay: Anti-Wolbachia Cell-Based Screen
# Assay type: functional
# Set-up: scale not given: in the data most compounds retested in dose-response had high values
# Conditions: 5 µM
row,SMILES,Percent Effect [%]
1,COc1cccc(CN(Cc2ccco2)Cc2cnc(C)n2C)c1.O=C(O)CC(O)(CC(=O)O)C(=O)O,133.7
2,CC1CCCN1C1CCN(C(=O)c2cccc(F)c2)CC1 (configuration not stated),1.778
3,Cc1cc(C(=O)N2CCc3c(CN(C)C)nn(C)c3C2)[nH]n1,109.1
4,CC(C)CCC(=O)N1CCN(c2ncnc3nc(N)ccc23)CC1,-4.213
5,COc1ccc(-n2cnnc2SCCC#N)cn1,-2.783
6,c1cn(Cc2nnc(C3CCN(c4nccs4)CC3)n2C2CC2)cn1,0.8881
7,CC(C(N)=O)n1nc(-c2cccs2)cc(N)c1=O (configuration not stated),54.84
8,CC(O)C1CCN(Cc2nccn2CC(F)(F)F)CC1 (configuration not stated),-9.918
9,Cc1nc[nH]c1CN1CCC(CNC(=O)c2cccc3cnccc23)C1 (configuration not stated),-8.641
10,Cc1ccccc1CS(=O)(=O)c1nnc(N2CCOCC2)s1,-8.396
11,COc1cc(CO)ccc1OCc1nc(C(C)C)no1,-5.276
12,COc1ccc(CN2CCc3c(CNC(=O)CC#N)nn(C)c3C2)cc1.O=C(O)C(F)(F)F.O=C(O)C(F)(F)F,8.44
13,CC(C)CNC(=O)CNC(=O)NCC(O)c1ccc2ccccc2c1 (configuration not stated),1.707
14,Cc1cc2c(c(-c3c[nH]c(C)n3)c1)OC(CN)C2 (configuration not stated),10.27
15,CC(C)c1nc(C2CCCN2CC(=O)N2CCc3ccccc32)no1 (configuration not stated),8.047
16,Cn1c(Cn2ccnc2)nnc1C1CCN(C(=O)c2cccnc2)CC1,92.17
17,CCC1CCCCN1C(=O)Cn1nc(-c2cc(C)oc2C)cc(N)c1=O (configuration not stated),172.7
18,CNc1nc(N2CCC3(CCCNC3=O)C2)nc2c1CCC2 (configuration not stated),-0.1969
19,Cc1nc(N2CCN(S(C)(=O)=O)CC2)cc(-n2cnc(C)c2C)n1,-12.66
20,Cc1ccc(C(=O)N2CCOC(c3nc(-c4ncccn4)no3)C2)cc1 (configuration not stated),94.58
21,CN(C)C(CNCc1nc(-c2ccsc2)no1)c1cccs1 (configuration not stated),32.89
22,Cc1ccc(N2CCCC(NCCS(C)(=O)=O)C2)nn1 (configuration not stated),2.432

row,SMILES,Percent Effect [%]
1,CS(=O)(=O)CCNCc1ccc(OCc2ccccn2)cc1,-3.882
2,CCc1nc(N)sc1C(=O)N1CCCC(COc2cccc(C)c2)C1 (configuration not stated),-15.03
3,CN(c1cccnc1N1CCCC1)S(=O)(=O)c1cccnc1,-4.578
4,CN1CC[C@]2(CN(S(C)(=O)=O)C[C@H]2c2ccccc2)C1=O,102.2
5,Cc1ccccc1C(=O)N1CCC2(CCCN2CCN(C)C)CC1.O=C(O)C(F)(F)F.O=C(O)C(F)(F)F,100.3
6,Cc1cnc(N2C[C@H]3CN(Cc4csc(C)n4)C(=O)[C@H]3C2)nc1.O=C(O)C(F)(F)F,-0.6865
7,O=C(NC1CCS(=O)(=O)C1)c1ccccc1SCc1cscn1 (configuration not stated),-4.386
8,COc1cc(-c2nc(N)n[nH]2)cc(OC)c1OC,107.9
9,CC(C)N(C)Cc1cn2c(n1)CN(Cc1ccsc1)CC2.O=C(O)C(F)(F)F.O=C(O)C(F)(F)F,6.195
10,CSc1nccn1-c1cccc(C(=O)NCc2nnc(C)n2C)c1,4.938
11,CCCn1ncc(-c2nc3c(cnn3CC)[nH]2)c1C,-25.23
12,Cc1noc(C)c1CN(C)c1nc(C2CCCC2)nc2c1cnn2C,118.2
13,NC(=O)c1cccc2nc([C@H]3CCN(Cc4ccccc4F)C3)[nH]c12,1.754
14,COc1cc2c(cc1-c1nc3c(cnn3C)[nH]1)OCO2,9.432
15,CCc1ccc(S(=O)(=O)N2CCC3(CC(C(=O)NC)=NO3)C2)cc1 (configuration not stated),16.22
16,Cc1ccsc1CNC(=O)c1ccc(N2CCOC2=O)cc1,25.75
17,Cc1cnn(CC2CCCN2C(=O)c2ccc(OC(C)C)nc2)c1 (configuration not stated),-7.33
18,CCC(C)(C)NC(=O)c1ccc(NC(=O)NCc2cc(C)no2)cc1,-4.635
19,CC(C)CC(CCO)CNC(=O)N1CCOC2(CCCC2)C1 (configuration not stated),9.888
20,Cc1nccc(N2CCC(=O)N(CC3CC3)C(C(C)C)C2)n1 (configuration not stated),-7.894
21,CCOCc1cncc2c1CCN(S(=O)(=O)c1cccc(C)c1)C2,11.95
22,CCOC(=O)C(CO)NC(=O)CCc1cccc(OC2CCCC2)c1 (configuration not stated),-6.497

row,SMILES,Percent Effect [%]
1,CC(NC(=O)Nc1nccs1)c1ccc(S(C)(=O)=O)cc1 (configuration not stated),7.495
2,CNC(=O)C1CN(Cc2ccc(C#N)cc2F)c2ccccc2O1 (configuration not stated),-15.36
3,Cn1cnnc1C1CCCN(C(=O)NCCOc2ccccc2)C1 (configuration not stated),6.909
4,CCOC1CCCN(C(=O)c2[nH]nc(C(C)C)c2Br)C1 (configuration not stated),-3.012
5,O=C(c1cnco1)N1CCCC(Cc2nccs2)C1 (configuration not stated),-3.557
6,O=C1NC(C(=O)NCc2cccnc2Oc2ccc(F)cc2F)CO1 (configuration not stated),106.1
7,Cc1cc(C)nc(NC2CC(=O)N(C(C)(C)C)C2)n1 (configuration not stated),-13.08
8,Cc1ccc2cnn(CCC(=O)NCc3c(C)nn(C)c3C)c2c1,-12.76
9,COc1c(CNCCC(=O)NC2CCCC2)c(C(C)C)nn1C,98.08
10,Cc1noc(C)c1CC(=O)N1CCCC(c2noc(C(C)C)n2)C1 (configuration not stated),-25.9
11,Cc1cccc(CN2CCc3c(COCC(=O)N(C)C)nn(C)c3C2)n1.O=C(O)C(F)(F)F.O=C(O)C(F)(F)F,1.951
12,c1ccc(CCCN2CC[C@H](c3nnc(-c4cccnc4)o3)C2)cc1,5.165
13,O=S(=O)(NCCn1ccc(-c2ccccn2)n1)C1CC1,-6.765
14,CC(C)OCCN1CCc2cncnc2C1,-3.318
15,CCSC(C)c1nc(-c2ccc(C)nn2)no1 (configuration not stated),3.709
16,Cc1cccc(CN2C[C@@H]3CN(C(=O)NC(C)C)C[C@@H]3C2=O)c1,0.03785
17,CSCCCNC(=O)C1CCC(=O)N(C2CCCC2)C1 (configuration not stated),-0.8236
18,O=C(NCc1ccccn1)NC1CCOc2ccccc21 (configuration not stated),10.12
19,COc1cccc(NC(=O)NC(C)(C)c2noc(C)n2)c1,-4.672
20,CS(=O)(=O)N1CC2(CCN(C3CCCCC3)C2)Cc2ccccc21 (configuration not stated),120
21,COC[C@@]12CC[C@@H](N3CCOCC3)C[C@H]1CCN(c1ncccc1Cl)C2,19.13
22,COC(=O)C(NC(=O)COC1CCCC1)c1cc(F)ccc1F (configuration not stated),0.6159

row,SMILES,Percent Effect [%]
1,Cc1cc(C(=O)N2CCNC(=O)C2)c(C)n1CC(F)(F)F,-17.07
2,COc1nn(C)cc1C(=O)NCC(OC)c1ccccc1C (configuration not stated),0.6487
3,O=S(=O)(C/C=C/c1ccccc1)Cc1nc(C2CC2)no1,14.62
4,CN(C)CCN(C)c1ccc(-c2nc(COc3ccccc3)no2)cn1,-2.014
5,Cc1cccc(S(=O)(=O)NCC2CCN(c3cnccn3)CC2)c1,113.6
6,COCCN1CCC(NCc2cccnc2)C1 (configuration not stated),-0.4239
7,O=C(CNc1ccc(OCC2CCOCC2)cc1)NCc1ccco1,93.4
8,COCCN1C(=O)CC[C@@H]2[C@H]1CCN2S(=O)(=O)c1cccs1,103.5
9,Cc1noc([C@@H]2C[C@H]3OCC[C@H]3N(Cc3sccc3C)C2)n1.O=C(O)C(F)(F)F,9.269
10,CC(=O)N1Cc2nccn2CC(CNC(=O)c2cnccn2)C1 (configuration not stated),-28.44
11,COCC(=O)NCC1Cn2nnc(-c3ccoc3)c2CO1 (configuration not stated),-10
12,CN1[C@@H](C(=O)NCC2CC2)C[C@H]2CN(Cc3cccc(C#N)c3)C[C@H]21.O=C(O)C(F)(F)F.O=C(O)C(F)(F)F,99.16
13,COC(=O)NCc1cc2n(n1)CCCN(C(C)=O)C2,17.7
14,COc1cc(F)ccc1NC(=O)NCCNC(=O)OC(C)(C)C,3.046
15,CCn1cc(CN2CCCN(C(=O)c3ccccc3C)CC2)cn1,154.9
16,c1ccc(CN2CCN(Cc3cnc(C4CCCCO4)nc3)CC2)cc1 (configuration not stated),181.4
17,CN(C)C(=O)COCc1ncn2c1CN(c1ncc(F)cn1)CCC2,5.015
18,CCc1ncncc1C(=O)NCCN1CCC(C)CC1,6.983
19,Cc1nc(N2CCOCC2)nc2c1CN(C(=O)C(C)C)CC2,99.02
20,COc1cccc(OCC(=O)Nc2cc(C)cnc2OC)c1,-3.039
21,COCC1CN(CC2CCOCC2)Cc2cn(CC3CCCC3)nc21 (configuration not stated),-7.587
22,CCn1cnnc1CNC(=O)c1ccc(Br)cc1F,-45.58

row,SMILES,Percent Effect [%]
1,CCN1N=C(C(=O)N2CCCC(c3nc(C)cs3)C2)CCC1=O (configuration not stated),85.99
2,CCCc1noc(CCC(=O)N2CCCC2c2ccsc2)n1 (configuration not stated),2.757
3,COCCNC(=O)Cn1c(-c2cccc(Cl)c2)nc(C)c(CCO)c1=O,141.8
4,CSCCc1nc(C(C)C)nn1-c1ccncc1C,-5.681
5,C=C(C)COc1ccccc1CN1CCC(NC(C)=O)CC1,100.9
6,Cc1cnc(CN2CCCC2c2noc(C)n2)cn1 (configuration not stated),-5.918
7,CN1CCN(c2ncnc3c2CCN(C(=O)c2cccn2C)CC3)CC1,1.463
8,Cc1nc(-c2ccccc2)ccc1C(=O)N1CCN(CCO)CC1,1.858
9,CCOc1cc(C(=O)N2CCCC(n3nc(C)nc3C)C2)ccn1 (configuration not stated),108.5
10,OCCOc1ccccc1CN1CCCC(O)(CO)C1 (configuration not stated),16.2
11,CCOCC1CN(S(=O)(=O)C2CC2)Cc2ncn(CC3CC3)c21 (configuration not stated),93.99
12,O=C(O)C(F)(F)F.c1csc(CN2Cc3nccn3CC(Cn3cncn3)C2)n1 (configuration not stated),-6.751
13,CCc1cc(N2CCC(NCCc3ccc(C)o3)CC2)nc(C)n1,97.78
14,CN(Cc1cccc2cccnc12)C1CCS(=O)(=O)C1.O=C(O)CC(O)(CC(=O)O)C(=O)O (configuration not stated),164.7
15,CC(=O)c1c(O)ccnc1C(F)(F)F,-30.29
16,CCc1noc(C(C)N2CCC(N3CCCC3)CC2)n1 (configuration not stated),-6.719
17,Cc1ccc(N2C[C@H]3OCC[C@H]3[C@H](C(=O)NC3CCC3)C2)nn1,-15.47
18,CC(NC(=O)NCCCOc1ccccc1F)c1nncn1C (configuration not stated),6.488
19,O=S(=O)(Cc1nc(C2CC2)no1)c1ccccc1F,-2.004
